# Only a selection was taken, and hits are over-represented in it overall.
# KDM5B inh = blocks human KDM5B histone demethylase activity; KDM5B demethylase, FDH-coupled NADH fluorescence (FDH is formaldehyde dehydrogenase); Potency, µM (titrated, usually from 57.7 µM), actives largely listed as inhibitors; hit rate 2.6% among 220,000; active = well fitted inhibition curve with a large enough effect; also: 0% is about no effect; nearly all actives have a fitted effect of over 70% in size
#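 qHTS format, multiple compound concentrations. Buffer 50 mM HEPES pH 7.5/0.01% Tween-20; 200 nM KDM5BΔAP final; 10 min compound preincubation; substrate-mix levels 12.5 µM peptide, 25 µM α-KG, 0.25 mM NAD⁺; 30 min RT; ΔRFU.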
# Starred values were filed as active, the others as inactive; i = inactive. Potency is read from the fitted curve at half-maximal effect.
SMILES,KDM5B inh
CCCN1CCN(C(=O)c2cccc(C(F)(F)F)c2)CC1,i
CCCC(C)NC(=O)CN1CCN(c2oc(-c3ccco3)nc2C#N)CC1 (stereo not given),i
Clc1cnccc1CN1CCNc2cc(-c3ccccc3)ncc2C1,i
Cn1cnnc1-c1ccc(NS(=O)(=O)c2ccc3c(c2)CCC3)cc1,i
COc1ccc(-c2cc(C[C@@H]3CC[C@H](O)[C@@H](CNC(=O)N4CCOCC4)O3)no2)cc1,i
CCCCc1c(C)nc2ccc(C)cc2c1SCC(=O)O,i
C[S+](=O)([O-])Nc1cccc(Nc2cnc3ccc(-c4ccc(F)cc4)nn23)c1,i
CCCCOCCCNC(=O)CCSc1ccccc1,i
O=C(Cc1c[nH]c2ccccc12)NC1(c2ccccc2)CCC1,i
Cn1nnnc1C1CCCN(C(=O)c2cccc3[nH]ccc23)C1 (stereo not given),32µM*
Cc1ccc(N2CC(c3noc(-c4ccc5c(c4)OCO5)n3)CC2=O)cc1 (stereo not given),32µM*
O=C(c1nc(-c2cccnc2)c2ccccn12)N1CCOCC1,112µM*
Cc1ccc(CN2C(=O)OC(c3cccc(NC(=O)Cc4ccccc4)c3)C2C(=O)N2CCCC2)cc1 (stereo not given),i
Cc1ccc(CNC(=O)c2cc(-c3ccc(C)cc3)nc3n[nH]c(-c4ccc(F)cc4)c23)cc1,i
O=C(c1cc(-c2cccnc2)c2nncn2n1)N1CCOCC1,89µM*
O=C1NCCCCCCN(C(=O)c2ccoc2)[C@H]2C[C@H](C(=O)N3CCc4ccccc4C3)C[C@@H]12,i
COc1cc(Nc2c(C#N)cnc3c(OC)cccc23)cc(OC)c1OC,i
O=C(c1cc(C2CC2)nc2ccccc12)N1CCN(Cc2ccccc2)CC1,i
Cc1cn2nc(C(=O)NC3CCCC3)cc2c(N2CCCC2)n1,i
COc1ccccc1-c1cn2c(n1)CO[C@@H](CNC1CCCC1)C2,i
COc1ccc(N2CC3CCC(C2)N3Cc2ccc(Cl)cc2)cc1,i
O=C(NCc1ccccc1)c1ccnc(-c2nnc3ccc(N4CCOCC4)nn23)c1,i
O=C(c1ccc(-c2ccc(N3CCCCCC3)nc2)cc1)N1CCCC1,25µM*
CCCc1noc(-c2ccn3c(CNC(=O)c4cc(F)ccc4F)nnc3c2)n1,32µM*
CNC(=O)N1CCC(C2CCN(C(=O)c3cnccc3C)C2)CC1 (stereo not given),i
SMILES,KDM5B inh
O=C(NC(NCc1cccnc1)(C(F)(F)F)C(F)(F)F)c1cccnc1,i
CNC(=O)[C@@H](c1ccccc1F)N1CCC[C@H]1C(=O)N1CCOCC1,i
COCCNC(=O)c1cnc2c(c1)N(Cc1ccccc1C(F)(F)F)CCC2,35µM*
Cc1ccc(C2CCCN2Cc2nc(-c3ccco3)no2)cc1 (stereo not given),i
O=C1NCC2(CCN(C(=O)c3ccc4c(c3)OCO4)CC2)Oc2ccccc21,i
Cc1noc(C)c1CC(=O)N[C@@H]1CN(C2CCOCC2)C[C@H]1CN(C)C,i
Cn1ccnc1C(=O)N1CCC(C(=O)N2CCCCCCNC(=O)CC2)CC1,i
Cc1cc(-c2cc3[nH]ccc3c(C(=O)NCc3c(C)cc(C)[nH]c3=O)n2)ccn1,11µM*
Cn1cccc1CN1CCCC2(CC(Cc3ccccc3)=NO2)C1 (stereo not given),i
Cc1cccc(NC(=O)CCCc2nc3ccccc3o2)c1,i
Fc1ccc(/C=N/NC(=S)NCc2ccccc2)cc1F,i
CCc1ccc(OCCCOc2ccccc2/C=N/NC(=O)c2cccc(Cl)c2)cc1,i
Cc1ccc(-c2nn(CC(=O)Nc3ccc(F)cc3)c(=O)c3ccccc23)cc1,i
CCOc1ccc(C2Cn3nnc(-c4nc(-c5ccccc5F)no4)c3CO2)cc1 (stereo not given),i
O=C(O)/C=C/C(=O)c1ccc(F)cc1,i
CN(C(=O)c1ccc2c(c1)NC(C)(COc1cccnc1)CO2)c1ccccc1 (stereo not given),i
Cc1cccc(CN2CCNc3cnc(OCc4cccnc4)cc3C2)c1,18µM*
Clc1cnccc1CN1CC(CNc2ccccc2)C2(C1)CN(c1ccccc1)C2 (stereo not given),i
O=C(CCC[C@@H]1[C@H]2CCCN3CCC[C@@H](CN1Cc1ccccc1)[C@@H]23)N1CCCC1,i
COc1ccc(COc2ccc(C#N)cc2Cl)cc1F,i
Cc1ccc(CNC(=O)c2ccccn2)s1,i
O=C(c1c(F)cccc1F)N(Cc1ccc2cc[nH]c2c1)C1CC1,i
C=CCC1(O)CCN(C)CC1C (stereo not given),i
Cn1cc(CC(=O)N2CCCc3ncc(C(=O)NCCc4ccccc4)cc32)c2ccccc21,i
CN(Cc1ccc(F)cc1)c1ccc2ncc(Nc3ccnc(N4CCOCC4)c3)n2n1,28µM*
SMILES,KDM5B inh
O=C(NCc1ccnc2[nH]ccc12)c1ccccc1,i
Cc1ccc(CN(C)C(=O)CN2CCCC2c2ccc3c(c2)OCCO3)cc1 (stereo not given),i
O=C(Nc1cccc(Br)c1)Nc1ccc2c(c1)N(C(=O)c1ccccc1)CC2,i
CC1(COCC2CC2)COc2ccc(C(=O)Nc3ccc4[nH]ccc4c3)cc2N1 (stereo not given),i
COC[C@H]1NC(=O)CC[C@H]1C(=O)Nc1cccc(OC(F)(F)F)c1,i
COC(=O)[C@@H]1Cc2nc[nH]c2CN1Cc1ccc(Cl)cc1,32µM*
COCCCNC(=O)C(C)(C)Oc1nn(Cc2cccnc2)c2ccc(COC)cc12,i
CN1CCCCC12Cc1ccccc1CN(C(=O)c1ccccc1)C2 (stereo not given),56µM*
Cn1cc2c3c(cccc31)CN(C(=O)Cc1ccccc1F)CC2,28µM*
CC1CCN(C(=O)c2ccccc2OCC2CCCN(Cc3ccncc3F)C2)CC1 (stereo not given),i
Cc1cccc(-n2nc(C)c(CCC(=O)N3CCSCC3)c2Oc2ccccc2C)c1,i
C/C(=N\NC(=O)c1cccc(Br)c1)C(C)C,i
COc1cc(OC)cc(-c2onc(C)c2C(=O)NCCCSC)c1,i
O=C(c1cc2n(n1)CC(c1ccc(Cl)cc1)OC2)N1CCN(c2ccc(Cl)cc2)CC1 (stereo not given),i
CCC(CC)C(=O)N[C@H]1CCN2C(=O)c3cc(-c4cc(Cl)ccc4OC)ccc3NC(=O)[C@@H]2C1,i
Cn1c(SCc2csc(-c3ccc(Cl)cc3)n2)nnc1C1CC1,i
COC(=O)C1(NC(=O)c2cc(F)cc(F)c2)CCCCC1,i

# Screening results (PubChem BioAssay)
